Reference: PubChem BioAssay (NCI)
The panel holds about 83,000 compounds, 20% with a hit somewhere; the sample as a whole holds those more often.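 Note: values are percent growth. 100 is the growth of untreated cells, values between 100 and 0 indicate rising inhibition; between -100 and 0 indicates cell death.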 Activity calls are given as the source filed them. How the source made its calls: active means growth percent below 10; inactive means the rest.

How the values were obtained:
Assay in all cases: NCI-60 one-dose screen, 48 h (100 = growth as untreated, 0 = no growth, -100 = all killed)
Details in all cases: 10 µM unless noted
HCT-15 colon = tested on: HCT-15 colon
HT29 colon = tested on: HT29 colon
SNB-19 CNS = tested on: SNB-19 CNS
U251 CNS = tested on: U251 CNS
PC-3 prostate = tested on: PC-3 prostate
SK-MEL-5 melanoma = tested on: SK-MEL-5 melanoma
UACC-62 melanoma = tested on: UACC-62 melanoma
LOX IMVI melanoma = tested on: LOX IMVI melanoma
SK-MEL-28 melanoma = tested on: SK-MEL-28 melanoma
SK-MEL-2 melanoma = tested on: SK-MEL-2 melanoma
EKVX NSCLC = tested on: EKVX NSCLC
SN12C renal = tested on: SN12C renal
UO-31 renal = tested on: UO-31 renal
TK-10 renal = tested on: TK-10 renal
ACHN renal = tested on: ACHN renal
CAKI-1 renal = tested on: CAKI-1 renal
A498 renal = tested on: A498 renal
CCRF-CEM leukemia = tested on: CCRF-CEM leukemia
MOLT-4 leukemia = tested on: MOLT-4 leukemia

Measured: growth

COc1ccc(/C=C2/C(=O)NC(SCC(=O)N3CCN(c4cc5c(cc4F)c(=O)c(C(=O)O)cn5C4CC4)CC3)=NC2N)cc1OC (centres undefined)
inactive: HCT-15 colon 98.9% | HT29 colon 112% | SNB-19 CNS 102% | U251 CNS 102% | PC-3 prostate 99.2% | SK-MEL-5 melanoma 104% | UACC-62 melanoma 102% | LOX IMVI melanoma 103% | SK-MEL-28 melanoma 105% | SK-MEL-2 melanoma 111% | EKVX NSCLC 87.6% | SN12C renal 104% | UO-31 renal 86.9% | TK-10 renal 112% | ACHN renal 104% | CAKI-1 renal 94.5% | A498 renal 107% | CCRF-CEM leukemia 99.4% | MOLT-4 leukemia 109%

Cc1cc(N/N=C/c2nc(-c3ccccc3)oc2C)c2cc(Br)ccc2n1
inactive: HCT-15 colon 43.6% | HT29 colon 65.6% | SNB-19 CNS 91.2% | U251 CNS 38.5% | PC-3 prostate 79.5% | SK-MEL-5 melanoma 103% | UACC-62 melanoma 88.3% | SK-MEL-28 melanoma 26% | SK-MEL-2 melanoma 106% | EKVX NSCLC 107% | SN12C renal 32.3% | UO-31 renal 78.1% | TK-10 renal 101% | ACHN renal 89.9% | CAKI-1 renal 80% | A498 renal 66.1% | CCRF-CEM leukemia 27.7% | MOLT-4 leukemia 50.5%
active: LOX IMVI melanoma -31.7%

Cc1ccc(S(=O)(=O)NCCCNc2cc(-c3cn(C(C)(C)C)nc3-c3cccc(O)c3)ccn2)cc1
inactive: HCT-15 colon 16.5% | HT29 colon 12.8% | SNB-19 CNS 80% | U251 CNS 58.1% | PC-3 prostate 39.6% | SK-MEL-5 melanoma 42.8% | UACC-62 melanoma 66.8% | LOX IMVI melanoma 13.5% | SK-MEL-28 melanoma 60.6% | SK-MEL-2 melanoma 70.4% | EKVX NSCLC 61% | SN12C renal 64.6% | UO-31 renal 73.2% | TK-10 renal 107% | ACHN renal 62.4% | CAKI-1 renal 59.7% | A498 renal 85.1% | CCRF-CEM leukemia 52.4% | MOLT-4 leukemia 49.1%

Cc1ccc(C(=O)NCCCNc2nccc(-n3ccc4cccnc43)n2)cc1
inactive: HCT-15 colon 102% | HT29 colon 106% | SNB-19 CNS 90.6% | U251 CNS 93.2% | PC-3 prostate 97.8% | SK-MEL-5 melanoma 99.5% | UACC-62 melanoma 102% | LOX IMVI melanoma 97% | SK-MEL-28 melanoma 106% | SK-MEL-2 melanoma 105% | EKVX NSCLC 86.1% | SN12C renal 95.1% | UO-31 renal 85.9% | TK-10 renal 67.7% | ACHN renal 83.2% | CAKI-1 renal 96.6% | A498 renal 81.7% | CCRF-CEM leukemia 107% | MOLT-4 leukemia 94.1%

O=C1CS/C(=N\Nc2cc(=O)[nH]c3ccccc23)N1c1ccccc1
inactive: HCT-15 colon 94.5% | HT29 colon 98.6% | SNB-19 CNS 90.7% | U251 CNS 95% | PC-3 prostate 80.9% | SK-MEL-5 melanoma 96.2% | UACC-62 melanoma 85.5% | LOX IMVI melanoma 88.2% | SK-MEL-28 melanoma 111% | SK-MEL-2 melanoma 100% | EKVX NSCLC 87.3% | SN12C renal 94.1% | UO-31 renal 69.7% | TK-10 renal 111% | ACHN renal 93.6% | CAKI-1 renal 81.3% | A498 renal 81.7% | CCRF-CEM leukemia 86.2% | MOLT-4 leukemia 98.8%

CC(C)(C)NCCC(O)c1cc2c(Cl)cc(Cl)cc2c2cc(C(F)(F)F)ccc12 (centres undefined)
active: HCT-15 colon -70.5% | HT29 colon -80.3% | SNB-19 CNS -70.9% | U251 CNS -94.2% | PC-3 prostate -92.3% | SK-MEL-5 melanoma -63.2% | UACC-62 melanoma -77.3% | LOX IMVI melanoma -70.7% | SK-MEL-28 melanoma -91.6% | SK-MEL-2 melanoma -69.5% | EKVX NSCLC -63.9% | SN12C renal -80.1% | UO-31 renal -88.8% | TK-10 renal -85.7% | ACHN renal -75.9% | CAKI-1 renal -68.2% | CCRF-CEM leukemia -50.7% | MOLT-4 leukemia -61.9%
inactive: A498 renal 16.5%

Brc1cccc(-c2cc(-c3ccc4nccnc4c3)[nH]n2)c1
inactive: SNB-19 CNS 30.5% [25 µM] | U251 CNS 21.7% [25 µM] | PC-3 prostate 27% [25 µM] | SK-MEL-5 melanoma 20.9% [25 µM] | UACC-62 melanoma 38.1% [25 µM] | LOX IMVI melanoma 18.6% [25 µM] | SK-MEL-28 melanoma 64.9% [25 µM] | SK-MEL-2 melanoma 46.3% [25 µM] | EKVX NSCLC 16% [25 µM] | SN12C renal 35.5% [25 µM] | UO-31 renal 38.8% [25 µM] | TK-10 renal 52.1% [25 µM] | ACHN renal 39.6% [25 µM] | CAKI-1 renal 29.4% [25 µM] | CCRF-CEM leukemia 15.3% [25 µM] | MOLT-4 leukemia 30.2% [25 µM]
active: HCT-15 colon 9.57% [25 µM] | HT29 colon 5.66% [25 µM] | A498 renal -9.23% [25 µM]

CCCCN(CCCC)C(=O)CC
inactive: HCT-15 colon 101% | HT29 colon 110% | SNB-19 CNS 114% | U251 CNS 120% | PC-3 prostate 98.2% | SK-MEL-5 melanoma 103% | UACC-62 melanoma 106% | LOX IMVI melanoma 104% | SK-MEL-28 melanoma 114% | SK-MEL-2 melanoma 112% | EKVX NSCLC 105% | SN12C renal 109% | UO-31 renal 99.5% | TK-10 renal 114% | ACHN renal 112% | CAKI-1 renal 109% | A498 renal 97.7% | CCRF-CEM leukemia 96.8% | MOLT-4 leukemia 97.8%

Cc1nc2c3c(ncn2n1)Oc1c(c(=O)[nH]c2ccccc12)C3c1ccc(Cl)cc1 (centres undefined)
inactive: HCT-15 colon 99.6% | HT29 colon 102% | SNB-19 CNS 92% | U251 CNS 94.1% | PC-3 prostate 83.4% | SK-MEL-5 melanoma 94.8% | UACC-62 melanoma 90.6% | LOX IMVI melanoma 91.1% | SK-MEL-28 melanoma 110% | SK-MEL-2 melanoma 101% | EKVX NSCLC 86.6% | SN12C renal 97% | UO-31 renal 64.5% | TK-10 renal 105% | ACHN renal 96.1% | CAKI-1 renal 83.8% | A498 renal 95.4% | CCRF-CEM leukemia 96.5% | MOLT-4 leukemia 101%

Cc1ccc(S(=O)(=O)NCCNc2cc(-c3cn(C(C)(C)C)nc3-c3cccc(O)c3)ccn2)cc1
inactive: HCT-15 colon 31.1% | HT29 colon 17.2% | SNB-19 CNS 84.4% | U251 CNS 62.9% | PC-3 prostate 46.7% | SK-MEL-5 melanoma 30.9% | UACC-62 melanoma 77% | LOX IMVI melanoma 47.4% | SK-MEL-28 melanoma 57.7% | SK-MEL-2 melanoma 84.3% | EKVX NSCLC 64.6% | SN12C renal 66.5% | UO-31 renal 58% | TK-10 renal 103% | ACHN renal 78.9% | CAKI-1 renal 77% | A498 renal 80.8% | CCRF-CEM leukemia 60.7% | MOLT-4 leukemia 48.4%

Nc1cccc(-c2nc3sccn3c2-c2ccnc(NCCCNS(=O)(=O)c3cccc4ccccc34)n2)c1
active: SK-MEL-5 melanoma 4.1% | LOX IMVI melanoma 9.92%
inactive: HCT-15 colon 25.4% | HT29 colon 20.6% | SNB-19 CNS 55.6% | U251 CNS 49.3% | PC-3 prostate 31.2% | UACC-62 melanoma 22.2% | SK-MEL-28 melanoma 64.5% | SK-MEL-2 melanoma 36.3% | EKVX NSCLC 56.7% | SN12C renal 39.3% | UO-31 renal 21.5% | TK-10 renal 76.5% | ACHN renal 31.6% | CAKI-1 renal 34.9% | A498 renal 29.8% | CCRF-CEM leukemia 16.1% | MOLT-4 leukemia 10.3%

CC(C)C1=CC2=C(C=O)C[C@@H]3[C@](C)(CCC[C@@]3(C)C(=O)OCC#CCN3CCCC3)[C@H]2CC1
inactive: HCT-15 colon 60.9% | HT29 colon 18.5% | SNB-19 CNS 85.2% | U251 CNS 56.1% | PC-3 prostate 54.9% | SK-MEL-5 melanoma 65.1% | UACC-62 melanoma 77.4% | LOX IMVI melanoma 91.9% | SK-MEL-28 melanoma 96.8% | SK-MEL-2 melanoma 94% | EKVX NSCLC 98.2% | SN12C renal 83.7% | UO-31 renal 61.6% | TK-10 renal 93.6% | ACHN renal 97.3% | CAKI-1 renal 105% | A498 renal 88.6% | CCRF-CEM leukemia 63.9% | MOLT-4 leukemia 66.9%

C=CCn1cc(-c2nc3ccccc3s2)c2cc(-c3ccc4c5c(cccc35)C(=O)N(CCN3CCNCC3)C4=O)ccc21
inactive: HCT-15 colon 16.1% | HT29 colon 11% | SNB-19 CNS 90% | U251 CNS 95.2% | PC-3 prostate 65.2% | SK-MEL-5 melanoma 99.1% | UACC-62 melanoma 93.6% | LOX IMVI melanoma 77.6% | SK-MEL-28 melanoma 107% | SK-MEL-2 melanoma 99% | EKVX NSCLC 87.8% | SN12C renal 76.3% | UO-31 renal 80.7% | TK-10 renal 132% | ACHN renal 67.4% | CAKI-1 renal 74% | A498 renal 98.9% | CCRF-CEM leukemia 30.2% | MOLT-4 leukemia 92.8%

O=[N+]([O-])c1ccc(-c2cn(-c3ccccc3)c(-c3ccccc3)n2)cc1
inactive: HCT-15 colon 95.2% | HT29 colon 98.6% | SNB-19 CNS 36.3% | U251 CNS 58.6% | PC-3 prostate 48.1% | SK-MEL-5 melanoma 128% | UACC-62 melanoma 83.1% | LOX IMVI melanoma 94.3% | SK-MEL-28 melanoma 96.7% | SK-MEL-2 melanoma 74.8% | EKVX NSCLC 88.7% | SN12C renal 77.6% | UO-31 renal 55% | TK-10 renal 108% | ACHN renal 95.1% | CAKI-1 renal 87.7% | A498 renal 82% | CCRF-CEM leukemia 27.3% | MOLT-4 leukemia 62.7%

CC12CCC3C4(C)COC(c5ccccc5Cl)OC4CCC3(C)C1CC(C1=CCOC1=O)O2 (centres undefined)
inactive: HCT-15 colon 41.2% | HT29 colon 57.1% | SNB-19 CNS 78.7% | U251 CNS 74.1% | PC-3 prostate 47.9% | SK-MEL-5 melanoma 17.1% | UACC-62 melanoma 45.8% | LOX IMVI melanoma 58.6% | SK-MEL-28 melanoma 60.5% | SK-MEL-2 melanoma 77.4% | EKVX NSCLC 63.7% | SN12C renal 70.2% | UO-31 renal 53.9% | TK-10 renal 94.9% | ACHN renal 58.8% | CAKI-1 renal 56.1% | A498 renal 50.8% | CCRF-CEM leukemia 66.8% | MOLT-4 leukemia 34.5%

O=C(O)c1cn(C2CC2)c2cc(N3CCN(C(=O)/C=C/c4ccc(Cl)cc4)CC3)c(F)cc2c1=O
inactive: HCT-15 colon 51.6% | HT29 colon 82.1% | SNB-19 CNS 82.8% | U251 CNS 77.7% | PC-3 prostate 72.6% | SK-MEL-5 melanoma 64.8% | UACC-62 melanoma 61.7% | LOX IMVI melanoma 22% | SK-MEL-28 melanoma 66.5% | SK-MEL-2 melanoma 98.8% | EKVX NSCLC 80.4% | SN12C renal 70.5% | TK-10 renal 105% | ACHN renal 76.7% | CAKI-1 renal 73.8% | A498 renal 29% | CCRF-CEM leukemia 64.8% | MOLT-4 leukemia 57.8%
active: UO-31 renal -62.8%
